# ChEMBL document CHEMBL2218924, “A broad activity screen in support of a chemogenomic map for kinase signalling research and drug discovery” (Biochem J, 2013)
# How the values were obtained:
# [1] = molecular target: T1, Mitogen-activated protein kinase 13 (Homo sapiens) (UniProt O15264); settings: at 1 µM
# T1 sequence (whole entry): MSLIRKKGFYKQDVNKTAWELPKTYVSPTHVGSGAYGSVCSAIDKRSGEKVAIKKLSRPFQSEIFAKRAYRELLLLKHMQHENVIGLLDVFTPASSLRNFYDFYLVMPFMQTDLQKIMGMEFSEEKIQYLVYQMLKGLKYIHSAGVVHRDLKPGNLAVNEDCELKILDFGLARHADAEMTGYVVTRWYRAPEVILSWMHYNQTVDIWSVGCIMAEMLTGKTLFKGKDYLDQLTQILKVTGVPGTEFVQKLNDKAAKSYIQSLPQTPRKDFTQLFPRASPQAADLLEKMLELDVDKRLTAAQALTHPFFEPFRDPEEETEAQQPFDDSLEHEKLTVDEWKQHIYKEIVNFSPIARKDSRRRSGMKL
# [2] = molecular target: T1, Mitogen-activated protein kinase 13 (Homo sapiens); settings: at 10 µM
# [3] = molecular target: T2, Serine/threonine-protein kinase Sgk2 (Homo sapiens) (UniProt Q9HBY8); settings: at 10 µM
# T2 sequence (whole entry): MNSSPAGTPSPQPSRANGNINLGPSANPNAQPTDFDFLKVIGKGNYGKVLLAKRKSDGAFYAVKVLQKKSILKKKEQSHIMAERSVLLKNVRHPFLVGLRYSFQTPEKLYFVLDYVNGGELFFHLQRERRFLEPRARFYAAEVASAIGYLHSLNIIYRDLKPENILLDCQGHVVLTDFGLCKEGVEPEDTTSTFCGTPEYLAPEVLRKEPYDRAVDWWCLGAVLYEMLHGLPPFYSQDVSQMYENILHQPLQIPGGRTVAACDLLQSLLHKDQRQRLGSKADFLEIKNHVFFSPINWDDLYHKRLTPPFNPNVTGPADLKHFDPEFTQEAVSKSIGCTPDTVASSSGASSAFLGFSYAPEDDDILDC
# [4] = molecular target: Serine/threonine-protein kinase SIK1 (Homo sapiens) (UniProt P57059); settings: at 1 µM
# [5] = molecular target: Mitogen-activated protein kinase 11 (Homo sapiens) (UniProt Q15759); settings: at 10 µM
# [6] = molecular target: T3, Serine/threonine-protein kinase Sgk1 (Homo sapiens) (UniProt O00141); settings: at 1 µM
# T3 sequence (whole entry): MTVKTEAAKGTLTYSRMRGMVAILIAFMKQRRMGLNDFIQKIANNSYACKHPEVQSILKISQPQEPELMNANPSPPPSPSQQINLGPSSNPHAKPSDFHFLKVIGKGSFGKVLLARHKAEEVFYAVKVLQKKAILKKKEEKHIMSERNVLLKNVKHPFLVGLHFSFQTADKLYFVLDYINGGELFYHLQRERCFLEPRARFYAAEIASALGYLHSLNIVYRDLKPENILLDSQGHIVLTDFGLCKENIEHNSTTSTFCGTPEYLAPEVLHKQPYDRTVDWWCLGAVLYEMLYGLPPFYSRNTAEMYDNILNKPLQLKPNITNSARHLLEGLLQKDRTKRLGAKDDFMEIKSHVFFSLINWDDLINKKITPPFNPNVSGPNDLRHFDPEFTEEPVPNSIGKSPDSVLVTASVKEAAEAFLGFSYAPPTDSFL
# [7] = molecular target: T3, Serine/threonine-protein kinase Sgk1 (Homo sapiens); settings: at 10 µM
# [8] = molecular target: T2, Serine/threonine-protein kinase Sgk2 (Homo sapiens); settings: at 1 µM
# [9] = molecular target: T4, Serine/threonine-protein kinase Sgk3 (Homo sapiens) (UniProt Q96BR1); settings: at 10 µM
# T4 sequence (whole entry): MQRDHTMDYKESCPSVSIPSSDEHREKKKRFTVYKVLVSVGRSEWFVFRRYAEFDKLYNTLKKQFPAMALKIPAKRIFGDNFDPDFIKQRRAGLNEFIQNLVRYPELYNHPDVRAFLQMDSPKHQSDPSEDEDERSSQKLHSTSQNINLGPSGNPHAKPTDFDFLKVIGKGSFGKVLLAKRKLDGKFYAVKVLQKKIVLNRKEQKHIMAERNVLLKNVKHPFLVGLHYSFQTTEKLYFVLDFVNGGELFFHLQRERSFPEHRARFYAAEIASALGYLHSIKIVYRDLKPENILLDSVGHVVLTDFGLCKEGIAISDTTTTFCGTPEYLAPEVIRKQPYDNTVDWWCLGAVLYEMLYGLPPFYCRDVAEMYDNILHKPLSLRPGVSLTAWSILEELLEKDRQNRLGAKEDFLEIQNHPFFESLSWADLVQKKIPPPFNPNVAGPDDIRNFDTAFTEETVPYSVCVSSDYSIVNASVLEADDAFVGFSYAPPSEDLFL
# Sequence of Serine/threonine-protein kinase SIK1 (Homo sapiens) (P57059 whole entry): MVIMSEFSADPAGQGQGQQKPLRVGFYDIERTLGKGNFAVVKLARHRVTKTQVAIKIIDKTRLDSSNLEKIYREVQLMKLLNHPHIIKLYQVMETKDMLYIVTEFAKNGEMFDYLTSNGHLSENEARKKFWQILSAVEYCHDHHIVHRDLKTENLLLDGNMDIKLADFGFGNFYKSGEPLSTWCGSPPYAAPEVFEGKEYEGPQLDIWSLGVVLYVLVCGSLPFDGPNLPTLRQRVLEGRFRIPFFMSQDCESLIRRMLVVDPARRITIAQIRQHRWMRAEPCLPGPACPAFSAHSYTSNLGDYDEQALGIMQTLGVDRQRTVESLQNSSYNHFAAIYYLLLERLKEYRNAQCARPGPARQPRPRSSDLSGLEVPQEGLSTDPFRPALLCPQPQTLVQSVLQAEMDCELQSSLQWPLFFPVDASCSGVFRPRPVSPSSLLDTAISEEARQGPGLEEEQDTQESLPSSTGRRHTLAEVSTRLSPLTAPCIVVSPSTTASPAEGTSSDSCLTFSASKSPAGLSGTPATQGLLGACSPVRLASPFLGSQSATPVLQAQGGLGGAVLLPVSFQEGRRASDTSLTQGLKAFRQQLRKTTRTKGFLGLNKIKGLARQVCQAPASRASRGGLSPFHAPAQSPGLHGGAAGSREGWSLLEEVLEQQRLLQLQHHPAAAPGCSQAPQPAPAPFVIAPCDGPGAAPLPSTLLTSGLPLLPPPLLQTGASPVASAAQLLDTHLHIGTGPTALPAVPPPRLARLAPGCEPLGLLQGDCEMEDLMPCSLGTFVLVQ
# Sequence of Mitogen-activated protein kinase 11 (Homo sapiens) (Q15759 whole entry): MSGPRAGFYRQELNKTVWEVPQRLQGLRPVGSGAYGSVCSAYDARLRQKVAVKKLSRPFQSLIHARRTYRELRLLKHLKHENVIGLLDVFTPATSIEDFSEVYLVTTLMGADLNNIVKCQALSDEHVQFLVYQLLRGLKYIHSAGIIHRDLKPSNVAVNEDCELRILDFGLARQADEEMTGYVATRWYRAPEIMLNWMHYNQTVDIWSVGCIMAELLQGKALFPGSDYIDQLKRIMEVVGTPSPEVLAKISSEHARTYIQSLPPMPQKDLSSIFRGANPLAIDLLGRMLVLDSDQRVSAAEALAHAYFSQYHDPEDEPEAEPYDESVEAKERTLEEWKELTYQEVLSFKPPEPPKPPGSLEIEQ
structure (smiles),measurement,setting,value
O=C1NC(=O)C(c2cn(CCCO)c3ncccc23)=C1c1cnccn1,residual activity,[1],99%
same,residual activity,[2],94%
same,residual activity,[3],92%
same,residual activity,[4],129%
Cn1c2ccccc2c2c3c(c4c5ccccc5n(CCC#N)c4c21)CNC3=O,residual activity,[5],100%
same,residual activity,[1],99%
same,residual activity,[6],82%
same,residual activity,[7],40%
same,residual activity,[8],76%
same,residual activity,[3],47%
same,residual activity,[4],9%
Cc1cc(C)c(/C=C2\C(=O)Nc3ccccc32)[nH]1,residual activity,[1],124%
same,residual activity,[8],80%
same,residual activity,[3],67%
Nc1nccc(-c2c(-c3ccc(F)cc3)ncn2C2CCNCC2)n1,residual activity,[9],75%
same,residual activity,[4],132%
O=C1NC(=O)C(c2cn(CCCn3ccnc3)c3ccccc23)=C1Nc1ccccc1,residual activity,[6],46%
same,residual activity,[7],14%
same,residual activity,[8],52%
same,residual activity,[3],12%
same,residual activity,[4],79%
O=C(Nc1ccc(Cl)cc1)c1ccccc1NCc1ccncc1,residual activity,[7],128%
same,residual activity,[3],72%
O=C(Nc1nc2ccccc2n1CCN1CCOCC1)c1cccc([N+](=O)[O-])c1,residual activity,[1],109%
same,residual activity,[2],87%
same,residual activity,[8],108%
same,residual activity,[3],75%
same,residual activity,[4],70%
Nc1n[nH]c2nc3ccccc3nc12,residual activity,[2],98%
same,residual activity,[8],92%
same,residual activity,[3],45%
same,residual activity,[4],118%
CCN1/C(=C/C(C)=O)Sc2ccc(OC)cc21,residual activity,[9],65%
CCCCc1c(-c2ccc(O)cc2)[nH]c2nccnc12,residual activity,[1],98%
same,residual activity,[2],88%
same,residual activity,[8],92%
same,residual activity,[3],90%
same,residual activity,[9],75%
same,residual activity,[4],69%
O=S(=O)(NCCNC/C=C/c1ccc(Br)cc1)c1cccc2cnccc12,residual activity,[3],30%
same,residual activity,[4],137%
CC(C)N(CCC(=O)c1ccc2ccccc2c1)Cc1ccccc1,residual activity,[6],78%
same,residual activity,[7],100%
same,residual activity,[9],85%
same,residual activity,[4],79%
N#C/C(=C1/Nc2ccccc2S1)c1ccnc(NCCc2cccnc2)n1,residual activity,[1],78%
same,residual activity,[2],48%
same,residual activity,[4],146%
COc1cc2ncnc(Nc3cccc(Cl)c3)c2cc1OC,residual activity,[5],45%
same,residual activity,[1],118%
same,residual activity,[2],109%
same,residual activity,[6],89%
same,residual activity,[7],113%
same,residual activity,[8],77%
same,residual activity,[3],70%
same,residual activity,[4],84%
CCN(CC)CCNC(=O)c1c(C)[nH]c(/C=C2\C(=O)Nc3ccc(Cl)cc32)c1C,residual activity,[6],59%
same,residual activity,[7],23%
same,residual activity,[8],60%
same,residual activity,[3],32%
same,residual activity,[9],73%
same,residual activity,[4],31%
CCOc1nc(NC(=O)Cc2cc(OC)ccc2OC)cc(N)c1C#N,residual activity,[6],79%
same,residual activity,[7],100%
O=S(=O)(c1cccc2cnccc12)N1CCCNCC1,residual activity,[6],84%
same,residual activity,[3],67%
same,residual activity,[4],126%
CC(C)c1nn(-c2c(Cl)cccc2Cl)c2nc(Cc3ccc(OCCO)cc3)[nH]c(=O)c12,residual activity,[5],105%
same,residual activity,[2],59%
same,residual activity,[6],99%
same,residual activity,[7],103%
same,residual activity,[8],97%
same,residual activity,[3],91%
same,residual activity,[9],81%
same,residual activity,[4],109%
COc1ccc2c(c1)c(C1=C(c3c[nH]c4ccccc34)C(=O)NC1=O)cn2CCCN(C)C,residual activity,[2],100%
same,residual activity,[6],107%
same,residual activity,[7],56%
same,residual activity,[8],80%
same,residual activity,[3],41%
same,residual activity,[4],77%
N#Cc1c(NC(=O)c2cccc3ccccc23)sc2c1CCCC2,residual activity,[3],90%
same,residual activity,[9],86%
same,residual activity,[4],136%
O=C(c1cc2cc(O)ccc2[nH]1)c1cc2cc(O)ccc2[nH]1,residual activity,[6],68%
same,residual activity,[7],28%
same,residual activity,[8],62%
same,residual activity,[3],18%
same,residual activity,[9],52%
same,residual activity,[4],39%
